USP17 inh = human USP17-like deubiquitinase inhibition. A8MUK1. inhibition, % at 50 µM. AID 1645855. actives 6.5% (n = 47,000). purified USP17, Ub-rhodamine cleavage fluorescence, 3 h
Target sequence (A8MUK1 whole entry, looked up): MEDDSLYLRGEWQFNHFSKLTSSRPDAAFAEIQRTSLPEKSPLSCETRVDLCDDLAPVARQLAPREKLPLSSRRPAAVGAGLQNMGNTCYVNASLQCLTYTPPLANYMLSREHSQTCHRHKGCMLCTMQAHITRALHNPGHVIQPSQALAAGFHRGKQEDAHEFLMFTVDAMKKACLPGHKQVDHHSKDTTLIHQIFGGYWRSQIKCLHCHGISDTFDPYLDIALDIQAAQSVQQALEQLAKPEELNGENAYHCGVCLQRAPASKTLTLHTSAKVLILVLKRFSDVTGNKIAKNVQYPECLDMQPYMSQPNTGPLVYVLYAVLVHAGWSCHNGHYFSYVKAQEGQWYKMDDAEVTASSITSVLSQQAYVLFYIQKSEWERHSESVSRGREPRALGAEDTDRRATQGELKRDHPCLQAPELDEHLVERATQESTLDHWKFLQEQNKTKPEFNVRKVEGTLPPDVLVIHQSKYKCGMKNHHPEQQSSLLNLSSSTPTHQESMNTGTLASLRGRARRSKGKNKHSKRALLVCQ
USP30 block = inhibitors of human USP30 deubiquitinase | Q70CQ3 | AID 1645860 | inhibition, % at 25 µM | purified USP30, Ub-rhodamine cleavage fluorescence | actives 5.3% (n = 47,000)
USP28 inh = human USP28 deubiquitinase inhibition; Q96RU2; purified USP28, Ub-rhodamine cleavage fluorescence, 30 min; inhibition, % at 25 µM; actives 3% (n = 47,000); AID 1645857
An asterisk follows results filed as active. A selection: hits, their analogues and other compounds. The true share with any hit is near 11%. No stated cut-off is given here; in the data, active means inhibition above about 30%; inactive means the rest.

For C[C@H](NC(=O)c1ccccc1F)c1nc2cc(-c3ccccc3F)ncn2n1 the results were USP17 inh 4.5, USP30 block -2.0 and USP28 inh -3.8.
Cc1cc(S(=O)(=O)[C@H]2CS(=O)(=O)C[C@@H]2NCCc2ccccc2)ccc1F was read as USP17 inh 6.0, USP30 block 14.1 and USP28 inh 3.4.
Screening Cc1cc(CNC(=O)c2cc3ccccc3oc2=O)nn1C returned USP17 inh -6.5, USP30 block 4.3 and USP28 inh 0.0.
Screening CCn1cc(S(=O)(=O)Nc2ncn(Cc3cccc(F)c3)n2)cn1 returned USP17 inh 9.2, USP30 block 6.8 and USP28 inh 8.1.
For CC(=O)Nc1ccc(-n2cnc(C(=O)NCc3ccc(F)cc3)c2)nc1 the results were USP17 inh 6.7, USP30 block 12.3 and USP28 inh 10.7.
N#Cc1cccc(NC(=O)CC(=O)Nc2ccc3nc4n(c(=O)c3c2)CCCCC4)c1 was read as USP17 inh -0.5, USP30 block -35.2 and USP28 inh -115.5.
`O=S(=O)(Nc1nnc(C2CC2)s1)c1cccc2nonc12` gave USP17 inh 37.2*.
`CSc1ccccc1C(=O)Nc1ccc(N2CCOCC2)c(S(=O)(=O)N2CCOCC2)c1` gave USP17 inh -5.2, USP30 block -6.1 and USP28 inh -2.4.
`COc1ccccc1Cc1cccc(C2CCN(Cc3ccccn3)CC2)n1` gave USP17 inh 2.8, USP30 block -28.8 and USP28 inh 7.5.
Screening COc1ccc(CCNC(=O)CSc2cc(=O)n(C)c3cc(Cl)ccc23)cc1OC returned USP17 inh 37.6*, USP30 block 29.8 and USP28 inh 5.9.
For Cc1cccc(OCc2nnc(SCC(=O)Nc3cccc(F)c3C)o2)c1 the results were USP17 inh 0.5, USP30 block 24.9 and USP28 inh 43.6*.
Screening O=C(Nc1ccccc1F)C1CCCN(S(=O)(=O)Cc2ccc(F)cc2)C1 (stereo unspecified) returned USP17 inh -2.5, USP30 block -4.7 and USP28 inh -9.3.
`Cc1ccc(-n2cc(C(=O)NCCCc3ccccc3)nn2)cc1` gave USP17 inh 27.7, USP30 block 48.8* and USP28 inh 16.6.
For Cc1ccc2c(c1)OCC(=O)N2Cc1nc(-c2cccc(F)c2)no1 the results were USP17 inh 13.0, USP30 block 35.1* and USP28 inh 26.1.
Screening Cc1ccc(NC(=O)N2CCCC2c2ccco2)c([N+](=O)[O-])c1 (stereo unspecified) returned USP17 inh -16.8, USP30 block -7.1 and USP28 inh -0.2.
`COc1ccc(C(=O)CSc2nnc(-c3cc4cccc(OC)c4o3)n2C)cc1OC` gave USP17 inh 18.5, USP30 block 52.7* and USP28 inh -0.3.
For O=C(CCCC(=O)N(c1cccc(C(F)(F)F)c1)C(C(=O)NC1CCCC1)c1ccc(F)cc1)Nc1ccccn1 (stereo unspecified) the results were USP17 inh 11.9, USP30 block 28.2 and USP28 inh 3.5.
Cc1ccccc1NC(=O)CSC1=NC2(CCCCC2)Nc2ccccc21 was read as USP17 inh 22.0, USP30 block -33.5 and USP28 inh -0.8.
Screening CCOC(=O)C1C(=O)NC(c2ccccc2)=NC1c1c(F)cccc1Cl (stereo unspecified) returned USP17 inh -0.2, USP30 block 13.4 and USP28 inh 12.3.
`Cc1cc(C)n2c(SCC(=O)NCc3ccc4c(c3)OCO4)nnc2n1` gave USP17 inh 16.6, USP30 block -7.3 and USP28 inh 14.2.
CC(=O)Nc1ccc(S(=O)(=O)N2CCC(CN3CCCCC3)CC2)cc1 was read as USP17 inh -14.3, USP30 block 16.0 and USP28 inh -1.7.
For Cc1noc(C)c1C1CCCN1C(=O)c1cc(C2CCCCC2)no1 (stereo unspecified) the results were USP17 inh -5.3, USP30 block -1.3 and USP28 inh -8.6.
Screening COc1ccc(COc2ncnc3cc(Cl)ccc23)cc1 returned USP17 inh 11.6, USP30 block 14.0 and USP28 inh 48.5*.
O=C(c1nnn(Cc2ccc(Cl)cc2)c1-n1cccc1)N1CCCC1 was read as USP17 inh 26.0, USP30 block 14.1 and USP28 inh 76.1*.
Screening O=C(NC(CO)Cc1ccccc1)c1nc(-c2cccc3[nH]ccc23)no1 (stereo unspecified) returned USP17 inh 2.9, USP30 block 14.1 and USP28 inh 21.0.
For O=S(=O)(Nc1cccc(-c2nnc(-c3ccccc3)o2)c1)c1ccccc1 the results were USP17 inh 13.2, USP30 block -1.3 and USP28 inh -7.5.

Compound activity as filed in PubChem BioAssay.
